Measurements: PubChem BioAssay (NCI)
The panel holds about 79,000 compounds, 15% with a hit somewhere; the sample as a whole holds those more often. Unmarked numbers belong to inactive results. Activity calls are given as the source filed them. No stated cut-off is given here; in the data, active means growth inhibition above about 70%; inactive means the rest. Where a SMILES comes first, the peptide text is derived from it.

How the values were obtained:
[1] = NCI Yeast Anticancer Drug Screen. Data for the rad50 strain (AID 155);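 further: 0% = growth of vehicle-only cultures of the same strain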; settings: S. cerevisiae rad50 strain growth inhibition; at 50.0 µM; hits give high values
Outline: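 Yeast carrying a defined DNA repair defect were exposed to test compounds, and growth was compared with vehicle-treated controls to give percent inhibition.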

[2] = NCI Yeast Anticancer Drug Screen. Data for the mec2-1 strain (AID 157); settings: S. cerevisiae mec2-1 strain, at 50.0 µM, hits give high values
Outline: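 Each compound was tested on mec2-1 yeast, a strain altered in DNA damage repair or cell cycle control. Growth inhibition is reported relative to vehicle.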

[3] = NCI Yeast Anticancer Drug Screen. Data for the sgs1 mgt1 strain (AID 161);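 further: 0% = growth of cultures given vehicle only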; settings: S. cerevisiae sgs1 mgt1 strain, at 50.0 µM, hits give high values
Outline: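 Test agents were incubated with a DNA-repair-mutant yeast strain. Growth was then read and compared against vehicle-treated controls.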

[4] = NCI Yeast Anticancer Drug Screen. Data for the cln2 rad14 strain (AID 165);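 further: 0% = growth equal to vehicle treated cultures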; settings: S. cerevisiae cln2 rad14 strain, at 50.0 µM, hits give high values
Outline: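 Test compounds were added to cln2 rad14 yeast cultures; inhibition of growth was then determined by comparison with vehicle treatment.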

[5] = NCI Yeast Anticancer Drug Screen. Data for the bub3 strain (AID 167); settings: S. cerevisiae bub3 mutant strain, at 50.0 µM, hits give high values
Outline: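 Compounds were applied to a genetically altered yeast strain carrying a cell-cycle control defect. Growth inhibition was scored against vehicle-treated controls.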

[6] = NCI Yeast Anticancer Drug Screen. Data for the mlh1 rad18 strain (AID 175); settings: S. cerevisiae mlh1 rad18 strain growth inhibition; at 50.0 µM; hits give high values
Outline: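 Inhibition values reflect reduced growth of mutant yeast versus vehicle-treated controls following compound exposure; the mutations affect DNA damage repair.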

SMILES | growth inhibition [1] | growth inhibition [2] | growth inhibition [3] | growth inhibition [4] | growth inhibition [5] [%] | growth inhibition [6] [%]
CC12CC(c3ccccc3)C(C)(C(c3ccccc3)=C1c1ccccc1)C2(O)c1ccccc1 (stereo not given) | -2.85% | 0.1% | 12.7% | -13.3% | -2.45 | 13.4
COC(=O)C(CC(=O)c1cc2c(cc1I)OCO2)Cc1cc(OC)c(OC)c(OC)c1I (stereo not given) | -22.9% | -28.8% | -29.8% | -1.65% | -2.45 | -24.9
CC(=O)Nc1cccc(Cc2ccccc2)c1 | 14.3% | -14.4% | 1.05% | -67.2% | -6.3 | -4.6
O=S(=O)(c1ccc(Br)cc1)C(F)(F)F | 11.1% | 10% | 0.1% | 2.6% | 12.7 | 5.15
c1ccc2c(c1)SCCc1nncn1-2 | -6.6% | 7.3% | -1.4% | -24.4% | 8.5 | 4.95
O=C1C=C2CCC[C@H]3OC(=O)C[C@@]23CC1 | 12.4% | 16.2% | 35.3% | 28.4% | -0.95 | 27.4
[O-][n+]1ccccc1Cl | 8.05% | 9.9% | 10.2% | -14.4% | 6.85 | 16.4
COc1cc2oc(=O)ccc2cc1[C@@H]1OC(=O)[C@@]2(C)O[C@@H]12 | -0.75% | -6.3% | -1.35% | -35.7% | 3.35 | -2.85
CCCCCc1nnc2n1N=C(c1ccc(Cl)cc1)CS2 | -26.6% | -13.9% | -2.5% | 4.1% | -17.6 | 3.5
CC1C2CC(C(S(=O)(=O)O)C2=O)C1(C)C (stereo not given) | 9.25% | -7% | -32.5% | 6.45% | -36.8 | -29.3
COc1ccc(N2C(=O)c3c(c4[nH]c5ccccc5c4c4ccc(C(C)(C)C)cc34)C2=O)cc1 | 5.5% | -1.2% | 22.6% | 19.6% | -10.3 | -2.2
Cc1ccc(S(=O)(=O)OC2C3OC(C)(C)OC3OC2C(c2cc(O)c3c(c2O)C(=O)c2ccccc2C3=O)c2cc(O)c3c(c2O)C(=O)c2ccccc2C3=O)cc1 (stereo not given) | -35.5% | -25.6% | -11.6% | -5% | -8.2 | -25.1
CCC/C(CC)=N\Nc1ccc([N+](=O)[O-])cc1[N+](=O)[O-] | -6.9% | 9.4% | -2.35% | 30.9% | 12.9 | -4.1
CC1CCOCCCOC(=O)CCOCCC(=O)OCCCOCCCOC(=O)CCOCCC(=O)O1 (stereo not given) | 0.7% | 2.4% | 5% | 15.9% | -5.95 | -4.45
CC(=O)Nc1ccc(/C=C/C(=O)c2sc(-c3cccnc3)nc2C)cc1 | 33.2% | 11.8% | 3.25% | 17.9% | 17.5 | 29.3
NC(=O)c1ccccc1NC(=O)C(=O)C(c1cnc2ccc([N+](=O)[O-])cc2n1)[N+](=O)[O-] (stereo not given) | 9.7% | -1.1% | 19.6% | 12.9% | 5.85 | 28.8
COC(=O)CNC(=O)C(Cc1ccc(OCc2ccccc2)cc1)NC(=O)OC(C)(C)C (stereo not given) | 6.65% | 11% | 23.1% | 2.25% | -10.6 | 26.6
CC(=O)CC(C)(C)NNC(N)=S | 1.45% | 0.7% | 14.3% | -21.6% | -4.2 | 22.2
CN1C(=O)N(C)C2(CCN(CCCCCCF)CC2)C1=O | -10.2% | -19.9% | -34.2% | -6.9% | -18.6 | -29.4
CCOC(=O)CNc1nnnn1C1OC(CO)C(O)C1O (stereo not given) | -2.05% | -13.1% | -11.4% | 11.7% | -12 | -19.6

SMILES | growth inhibition [1] | growth inhibition [2] | growth inhibition [3] | growth inhibition [4] | growth inhibition [5] [%] | growth inhibition [6] [%]
O=C(N/N=C\C(F)(F)F)c1ccncc1 | 0.85% | -10.8% | 4.65% | -25% | 1.5 | 24.1
COc1ccc(OCC(C)(C)O)cc1 | -12.6% | -0.4% | 5.6% | 0.2% | -11.2 | -2.55
CC(C)CC(NC(=O)C(Cc1ccccc1)NC(=O)CNC(=O)CN)C(=O)O (stereo not given) (H-GGFL-OH; configuration not given here) | -1.55% | -4.05% | -11.4% | -5.05% | -1.9 | -12.4
CCc1ccc(N=Nc2c(F)c(F)c(NC(C)=O)c(F)c2F)cc1 | -3.95% | 11.3% | -10.5% | 6.9% | 7.9 | -13.4
CC1=NN(c2cc(S(=O)(=O)O)ccc2Cl)C(=O)C1N=Nc1ccccc1 (stereo not given) | -23.3% | -26.2% | -30.1% | 12.3% | -20.6 | -24.8
COc1ccc(C(=O)/C=C/c2ccc(OCCCOc3ccc(/C=C/C(=O)c4ccc(OC)cc4)cc3)cc2)cc1 | -7.3% | -19.9% | 3.6% | -24.6% | -19.9 | -27.4
CC1=C(C(=O)NCc2ccccc2)C(c2ccc(Cl)c(Cl)c2)C(C(=O)NCc2ccccc2)=C(C)N1 | -10.9% | 12.2% | -21.1% | 21.2% | -12.4 | -18.9
Cn1cc(S(=O)(=O)NC(=O)Nc2ccc(Cl)cc2)c(=O)c2ccc(Cl)cc21 | 21.6% | 20.8% | 23.1% | -17.5% | 33.2 | 8.75
COc1cc2c(c(OC)c1OC)-c1ccc(SC)c(=O)cc1[C@@H](NC(=O)CO)CC2 | 30% | 14.3% | 19.6% | 19.6% | 21.1 | 22.2
O=C(c1ccccc1)c1ccc2ccc(F)cc2c1C(=O)O | -4% | 17.9% | 2.05% | -17.9% | 16.6 | -7.7
C[C@@]12C[C@@H](c3ccccc3O1)N1CCCSC1=N2 | 20.2% | -16% | 4.6% | 32.8% | -9.8 | 12.4
COc1ccc2c(c1)N(S(=O)(=O)c1ccc(C)cc1)C[C@@H]1c3cc(O)c(OCc4ccccc4)cc3O[C@H]21 | -8.95% | 7.9% | -7.8% | -6.8% | 2.4 | 15.6
CCOC(=O)Cn1c(C)nc2nn(Cc3ccccc3)cc2c1=O | -49.7% | -56.1% | -36.2% | -1.35% | -32.9 | -30.8
O=C1CSC(c2ccc([N+](=O)[O-])cc2)N1c1nncs1 (stereo not given) | -10.9% | -6.8% | 7.25% | -2.65% | -8.7 | 0.55
CCN(CC)CCN1CC(=O)N2Cc3ccccc3CN2C(=O)C1 | -0.7% | -4.45% | 0.6% | 10.4% | 4.45 | 5.9
CCC(c1ccc(OC)cc1)c1cc2c(cc1OCC(=O)O)OCO2 (stereo not given) | 36.6% | 55.2% | 57.1% | 53.9% | 44.5 | 65.5
Cc1ccc2c(c1)OC(=O)CC2 | 10.3% | -9.65% | -3.25% | -18.8% | -4.1 | -4.3
O=C1CSC(c2ccc(Cl)c([N+](=O)[O-])c2)N1c1nncs1 (stereo not given) | 7.9% | 4.6% | 24.2% | 12.7% | 10 | 25.1
CCCCN(CCCC)CC(O)c1cc(-c2ccc(Cl)cc2)nc2cc(OC)c(OC)cc12 (stereo not given) | 99% (active) | 99.6% (active) | 99.7% (active) | 98.8% (active) | 51.8 | 69.9
C[C@@H]1C[C@H](C)OC(CO)O1 (stereo not given in full) (tested in a mixture with another compound) | 13.4% | -1.3% | 0.25% | 12.2% | -12.6 | 19.3
